Bioassay records from PubChem.
Sampled rows, rich in hits. Any-hit rate of the full collection: about 18%.
CtBP-E1A inh = blocks the CtBP interaction with E1A. AlphaScreen GST-E1A/His-CtBP binding, 1536-well; active compounds read low. activity change, % (test concentration not listed). actives 0.49% (n = 340,000); in the data active means activity change below about -65%; inconclusive means mostly about -30% to -63%
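AlphaScreen with 125 nM GST-E1A and 125 nM His-CtBP (5X stocks) in Tris pH 8.0, 300 mM NaCl, BSA, Tween 20, TCEP. Compounds preincubated 2 h at 37 deg C, then glutathione donor/nickel acceptor beads added for 1 h at 37 deg C in dark.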
DT40 TDP1 no CPT = qHTS for Inhibitors of human tyrosyl-DNA phosphodiesterase 1 (TDP1): qHTS in cells in absence of CPT; DT40 Tdp1-/- hTDP1 cells, no CPT, ATP luminescence, 48 h; Potency, µM (titrated, usually from 46.2 µM), inactives show top-dose activity change, negative = growth inhibition, usual class: inhibitors; actives 15% (n = 420,000); further: potency means the concentration at half of the fitted maximal effect; nearly all actives have a fitted effect of over 55% in size
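Growth of hTDP1-complemented DT40 Tdp1-knockout cells is measured by ATP luminescence after at least 48 hr compound exposure at 37 °C, with DMSO substituting for the 20 nM CPT used in the parallel screen.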
TDP1 block = TDP1 (human) enzyme inhibition. Q9NUW8. actives 0.28% (n = 350,000). Potency, µM (doses to about 130 µM), for the others: at the top dose activity change, negative = inhibition, actives largely listed as inhibitors. recombinant TDP1, AlphaScreen DNA substrate cleavage; further: potency means the concentration at half of the fitted maximal effect; nearly all actives have a fitted effect of over 40% in size
Target sequence (Q9NUW8 whole entry, looked up): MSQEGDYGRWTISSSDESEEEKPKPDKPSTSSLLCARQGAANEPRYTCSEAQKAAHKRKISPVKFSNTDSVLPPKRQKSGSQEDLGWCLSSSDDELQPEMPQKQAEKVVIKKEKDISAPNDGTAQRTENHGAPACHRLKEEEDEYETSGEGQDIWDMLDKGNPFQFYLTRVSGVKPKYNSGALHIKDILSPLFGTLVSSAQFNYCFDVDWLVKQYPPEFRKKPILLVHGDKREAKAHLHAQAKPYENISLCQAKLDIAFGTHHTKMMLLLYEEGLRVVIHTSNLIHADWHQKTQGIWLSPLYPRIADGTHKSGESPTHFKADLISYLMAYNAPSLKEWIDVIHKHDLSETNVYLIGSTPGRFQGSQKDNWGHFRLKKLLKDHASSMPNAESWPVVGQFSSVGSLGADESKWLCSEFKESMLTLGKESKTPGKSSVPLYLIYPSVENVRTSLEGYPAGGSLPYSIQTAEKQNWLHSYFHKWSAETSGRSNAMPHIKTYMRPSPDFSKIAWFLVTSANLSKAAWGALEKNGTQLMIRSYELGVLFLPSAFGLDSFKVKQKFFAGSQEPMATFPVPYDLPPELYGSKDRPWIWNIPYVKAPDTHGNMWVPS
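Recombinant E. coli-expressed Tdp1 (1 nM) preincubated with compound 15 min at RT, then 5'-biotin/3'-phosphotyrosine-FITC DNA substrate (15 nM) added for 5 min. AlphaScreen beads (10 ug/ml) added, 10 min RT; tyrosine-FITC cleavage read as signal loss.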
Six1-Eya2 inh = Six1/Eya2 interaction inhibition | AID 651725 | AlphaScreen GST-Six1/His-Eya2 binding, biochemical; active compounds read low | actives 0.56% (n = 360,000) | Q15475+O00167 | activity change, % (test concentration not listed); in the data active means activity change below about -65%; inconclusive means mostly about -30% to -63%
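Homogeneous AlphaScreen proximity assay pairing GST-Six1 with His-tagged Eya2 (added as 5X mix: 250 nM and 500 nM) in 50 mM Tris pH 8.0, 300 mM NaCl, 1 mM TCEP. Glutathione donor and nickel acceptor beads; 1 h, 37 °C, dark.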
IL-1B inflam inh = blocks inflammasome-driven IL-1 beta release. THP-1 LPS/ATP IL-1B secretion, AlphaLISA, 16 h; active compounds read low. activity change, % at 57.5 µM. actives 4.7% (n = 360,000). AID 743279; in the data active means activity change below about -50%; inconclusive means mostly about -30% to -49%
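THP-1 cells pretreated 1 hr with compounds (up to 57.5 uM final), then stimulated with LPS (250 ng/mL final) plus ATP (1.25 mM final); secreted IL-1B measured by AlphaLISA after 16 hr, decreased signal indicating inhibition.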
DT40 TDP1 CPT = growth inhibition of DT40 Tdp1-/-;hTDP1 cells with camptothecin (screen for TDP1 inhibitors). chicken DT40 Tdp1-/-;hTDP1 cells + 20 nM CPT, ATP luminescence, 48 h. Potency, µM (doses to about 46.2 µM), for inactives: at the highest dose activity change, negative = growth inhibition, most hits filed as inhibitors. actives 12% (n = 420,000). AID 686979; further: potency means the concentration at half of the fitted maximal effect; nearly all actives have a fitted effect of over 55% in size
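Cell growth measured by CellTiter-Glo luminescence after a minimum 48 h, 37 C compound exposure with 20 nM CPT in Tdp1-knockout DT40 cells stably expressing hTDP1, seeded 400/well; qHTS titration format.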
Active calls of the source: *; ? = inconclusive; . = no result shown; [ ] = remark or other dose. Unless noted, the call rests on the fitted dose curve; in most records, active means well fitted curve in the direction sought with a large enough effect; inconclusive means small, poorly fitted or top-dose-only effect, or another doubt; inactive means no such curve, though single readings can be large; an effect the other way counts as inactive or inconclusive. On the % scale 0 is the no-effect control and ±100 the full control effect.

SMILES	CtBP-E1A inh	DT40 TDP1 no CPT	TDP1 block	Six1-Eya2 inh	IL-1B inflam inh	DT40 TDP1 CPT
Cc1cnc(C(=O)OCC(=O)N(C)CC(=O)Nc2ccccc2Cl)cn1	5	-1%	1%	5	8	5%
O=C(NCCc1csc2nc(-c3ccc(F)cc3)nn12)c1cccc(C(F)(F)F)c1	.	?	-3%	.	.	?
CCOC(=O)c1sc(=S)n(C)c1NC(=O)c1ccc(OC)cc1	-3	21µM*	0%	-8	-3	2.3µM*
CC(=O)Nc1cn(C(C)=O)c(C)n1	.	.	4%	.	.	.
O=C(/C=C\c1ccc2c(c1)OCO2)CC1(O)C(=O)Nc2ccccc21 (stereo not given)	6	?	4%	6	-101*	?
CCOc1ccc(-n2c(SCC(=O)Nc3ccccc3OC)nc3c(oc4ccccc43)c2=O)cc1	.	?	6%	.	.	?
CCOC(=O)COc1c(OC)cc(Cl)cc1C1Nc2ccccc2C(=O)N1c1ccccc1 (stereo not given)	12	-26%	1%	1	13	-27%
CCCc1nc2ccc(C)cn2c1Cc1ccc(OC)cc1C	-5	23µM*	.	9	5	13µM*
Cc1nnc(NC(=O)CSc2nnc(Cc3ccccc3)n2Cc2ccccc2)s1	0	-18%	2%	-8	1	0%
CCOC(=O)N/N=C/c1ccccc1OCc1ccc(Cl)cc1	-11	29µM*	0%	-5	-22	?
CCN(C(=O)COC(=O)/C(=C/c1ccccc1)n1nnnc1C)C1CCCCC1	-4	23µM*	1%[0.505 µM]	0	-97*	?
CCCCNC(=O)c1ccc2nc(-c3cccs3)c(-c3cccs3)nc2c1	.	20µM*	0%	.	.	?
CC1CCC(NC(=O)c2ccc(CS(=O)(=O)Cc3ccccc3F)o2)CC1 (stereo not given)	5	?	3%	-1	-18	-27%
CC(C)Oc1ccc(C(=O)/C(=C\c2cccs2)c2nc3ccccc3o2)cc1	-8	?	5%	-17	-67*	?
C(=N\Nc1nc2ccccc2[nH]1)/c1cccc2nccnc12	-28	4.1µM*	8%	-24	.	2.9µM*
CCOc1ccccc1C(=O)Nc1ccc2nc3c(c(Nc4ccc(OC)c(OC)c4)c2c1)CCCC3	.	5.2µM*	9%	.	.	4.1µM*
O=[N+]([O-])c1ccc(C2=NN(CCO)C(=Nc3ccc(OC(F)(F)F)cc3)SC2)cc1	?	21µM*	11%	-13	-63*	18µM*
CCOC(=O)c1ccc(CN(Cc2ccc(C)cc2)S(=O)(=O)c2ccc(NC(C)=O)cc2)cc1	.	15µM*	0%	.	.	?
CN1CCN(C(=O)c2ccc3c(c2)N(Cc2ccc(Cl)cc2)C(=O)c2ccccc2S3=O)CC1 (stereo not given)	5	-9%	5%	3	-18	-24%
Cc1ccc(/C=N/NC(=O)c2nnn(-c3nonc3N)c2CN(C)c2ccccc2)s1	-4	-14%	3%	-4	-11	-23%
CC(C)(C)c1ccc(OCC(=O)Nc2ccc(-c3nc4cccnc4o3)cc2)cc1	-1	9.2µM*	6%	4	-16	?
CCCN1C(C)C(C(=O)OCC)=CN(Cc2cccc(I)c2)S1(=O)=O (stereo not given)	26	16µM*	-11%[56.1 µM]	34	5	?
COc1ccc(N2CCN(C(=O)c3cc(C4CC4)nn3-c3ccccc3)CC2)cc1	-28	?	9%	-29	5	?
CC(=O)Nc1cc(NC(C)=O)cc(C(=O)OCC(=O)c2ccc3c(c2)OCO3)c1	3	-5%	.	15	8	4%
COc1ccccc1NC(=O)CCC(=O)c1ccc(-c2ccccc2)cc1	12	23µM*	3%	2	61	?
COCC(C)NC(C(=O)Nc1cccc(C(C)=O)c1)c1ccccc1 (stereo not given)	6	-12%	3%	-5	-3	-5%
